In PubChem BioAssay (NCI) one finds growth data, which are given here for 10 molecules.

This is part of a sample that, as a whole, favours compounds with a hit. Of some 83,000 tested, about 20% had one in any assay.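 Note: values are percent growth. 100 is the growth of untreated cells, values between 100 and 0 indicate rising inhibition; between -100 and 0 indicates cell death.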 Values without a mark were called inactive. Activity calls are given as the source filed them. How the source made its calls: active means growth percent below 10; inactive means the rest.

Test in all cases: NCI-60 one-dose screen, 48 h (100 = growth as untreated, 0 = no growth, -100 = all killed)
One assay concerns NCI-H522 lung. The settings on record: 10 µM unless noted.
A further assay relates to A549/ATCC NSCLC. The settings on record: 10 µM unless noted.
Another assay relates to HT29 colon. The settings on record: 10 µM unless noted.
The test system of a further assay is SNB-75 CNS. The settings on record: 10 µM unless noted.
Another assay has as its system PC-3 prostate. The settings on record: 10 µM unless noted.
The next assay relates to SK-MEL-5 melanoma. The settings on record: 10 µM unless noted.
A further assay has as its system CAKI-1 renal. The settings on record: 10 µM unless noted.
The next assay relates to SR leukemia. The settings on record: 10 µM.
For the next assay, the system named is RPMI-8226 leukemia. The settings on record: 10 µM unless noted.
The test system of the next assay is OVCAR-5 ovarian. The settings on record: 10 µM unless noted.
The test system of a further assay is IGROV1 ovarian. The settings on record: 10 µM.
For a further assay, the system named is OVCAR-3 ovarian. The settings on record: 10 µM unless noted.
In another assay the test system is HS 578T breast. The settings on record: 10 µM unless noted.
Another assay has as its system MCF7 breast. The settings on record: 10 µM unless noted.
A further assay relates to COLO 205 colon. The settings on record: 10 µM.
The subject of a further assay is SK-MEL-28 melanoma. The settings on record: 10 µM unless noted.
Another assay has as its system EKVX NSCLC. The settings on record: 10 µM unless noted.
For the next assay, the system named is CCRF-CEM leukemia. The settings on record: 10 µM unless noted.

For `CNC(=O)Oc1cccc(N(C)C)c1`, the growth in the assay on NCI-H522 lung is 89.1%; with A549/ATCC NSCLC it was 93%; in the assay with HT29 colon, 106%; in the assay with SNB-75 CNS it was 97.5%; in the assay with PC-3 prostate, 97.2%; with SK-MEL-5 melanoma it was 99.2%. Also, the growth in the assay on CAKI-1 renal was 91.6%; in the assay on SR leukemia it was 103%; in the assay on RPMI-8226 leukemia, 101%; in the assay on OVCAR-5 ovarian, 102%; in the assay on IGROV1 ovarian, 108%; with OVCAR-3 ovarian, 110%. The growth in the assay with HS 578T breast is 108%; in the assay on MCF7 breast, 94.1%.

Regarding `CN=C(NN)NN`, the growth was 96.2% with A549/ATCC NSCLC; 129% with COLO 205 colon; 106% in the assay with HT29 colon; 98% with SNB-75 CNS; 93.3% in the assay on PC-3 prostate; 118% with SK-MEL-28 melanoma. Further, the growth with EKVX NSCLC is 97%; with CAKI-1 renal it was 88.9%; in the assay with CCRF-CEM leukemia it was 87.2%; in the assay on SR leukemia, 94.8%; in the assay with OVCAR-5 ovarian, 111%; in the assay on IGROV1 ovarian, 112%. Further, the growth is 102% with OVCAR-3 ovarian, 102% in the assay with HS 578T breast and 99.3% in the assay on MCF7 breast.

As for `Nc1ccc([N+](=O)[O-])c2c1Oc1ccccc1O2`, the growth in the assay with A549/ATCC NSCLC is 93.8%; with COLO 205 colon, 99.3%; in the assay with HT29 colon it was 103%; with SNB-75 CNS, 82.8%; in the assay with PC-3 prostate, 101%; with SK-MEL-5 melanoma it was 96.7%. In addition, the growth in the assay on SK-MEL-28 melanoma was 116%; in the assay on EKVX NSCLC, 91.9%; with CAKI-1 renal, 58.3%; in the assay on CCRF-CEM leukemia, 91.2%; in the assay with RPMI-8226 leukemia it was 105%; in the assay with OVCAR-5 ovarian, 88.1%. For the same molecule, the growth was 28% in the assay with IGROV1 ovarian, 88.3% with OVCAR-3 ovarian, 100% in the assay with HS 578T breast and 101% in the assay on MCF7 breast.

As to `c1cnc2c(c1)ccc1ncccc12`, the growth is 93.8% in the assay on NCI-H522 lung; 107% with A549/ATCC NSCLC; 109% with HT29 colon; 97.8% in the assay on SNB-75 CNS; 104% in the assay with SK-MEL-5 melanoma; 205% with SK-MEL-28 melanoma. Besides, the growth in the assay with EKVX NSCLC was 94.2%; in the assay on CAKI-1 renal, 91.7%; in the assay with SR leukemia, 110%; in the assay on OVCAR-3 ovarian, 90.6%; in the assay with HS 578T breast, 159%; in the assay with MCF7 breast, 107%.

For the molecule `O=C(O)CC(Br)C(=O)CBr` (centres undefined), the growth was 99.9% in the assay on A549/ATCC NSCLC; 109% in the assay with COLO 205 colon; 109% with HT29 colon; 93.5% in the assay with SNB-75 CNS; 98.7% in the assay on PC-3 prostate; 106% in the assay with SK-MEL-5 melanoma. Besides, the growth is 102% with SK-MEL-28 melanoma; 95.8% with CAKI-1 renal; 113% in the assay with SR leukemia; 103% in the assay on RPMI-8226 leukemia; 106% in the assay with OVCAR-5 ovarian; 114% in the assay on OVCAR-3 ovarian. Further, the growth with HS 578T breast is 104%; with MCF7 breast, 86.3%.

With `C[As](=O)(O)c1ccc(C(=O)O)cc1`, the growth with A549/ATCC NSCLC was 106%; in the assay on COLO 205 colon, 115%; in the assay with HT29 colon, 108%; with SNB-75 CNS, 90.2%; in the assay on SK-MEL-5 melanoma, 108%; with SK-MEL-28 melanoma, 106%. The growth was 120% in the assay on CAKI-1 renal; 118% with SR leukemia; 115% in the assay with OVCAR-5 ovarian; 120% in the assay with IGROV1 ovarian; 121% in the assay on OVCAR-3 ovarian; 100% with MCF7 breast.

For the molecule `C[C@@H]1CC[C@@H]2[C@@H]1[C@H](OC(=O)/C=C/C1CCCCC1)[C@]1(C3CCCCC3)C[C@@H](OC(=O)CO)[C@@]2(C)O1`, the growth in the assay with NCI-H522 lung was 46.9%; in the assay on A549/ATCC NSCLC it was 60.6%; in the assay on SNB-75 CNS it was 76.9%; in the assay with PC-3 prostate, 31.1%; in the assay on SK-MEL-5 melanoma, 84.8%; in the assay on SK-MEL-28 melanoma, 74.5%. Besides, the growth was 78.1% in the assay on EKVX NSCLC; -21.9% (active) in the assay on CAKI-1 renal; 41.1% with CCRF-CEM leukemia; 25.3% with RPMI-8226 leukemia; 101% in the assay on OVCAR-5 ovarian; 75.7% in the assay on IGROV1 ovarian. Also, the growth is 70.6% in the assay with OVCAR-3 ovarian, -28.1% (active) in the assay with HS 578T breast and 40.2% with MCF7 breast.

`CNc1ccc(C(=O)CC(O)CCC(C)C2OC(=O)CC(O)CC(=O)CC(O)CC(O)CC(O)CC(O)CC3(O)CC(O)C(C(=O)OC)C(CC(O[C@@H]4O[C@H](C)[C@@H](O)[C@H](N)[C@@H]4O)/C=C/C=C/C=C/C=C/C=C/C=C/C=C/C2C)O3)cc1` (some centres undefined): the growth in the assay with NCI-H522 lung is -13.2% (active); in the assay on A549/ATCC NSCLC it was -65% (active); with HT29 colon, -21.2% (active); in the assay with PC-3 prostate it was 15%; in the assay on SK-MEL-5 melanoma it was 2.72% (active); with SK-MEL-28 melanoma, -89.1% (active). Besides, the growth in the assay with EKVX NSCLC is -9.97% (active); with CAKI-1 renal, 2.61% (active); with CCRF-CEM leukemia, 14.9%; in the assay on SR leukemia it was -11.5% (active); in the assay on RPMI-8226 leukemia, 18.3%; with OVCAR-5 ovarian, -9.42% (active). Also, the growth is 3.21% (active) in the assay on IGROV1 ovarian, -15% (active) in the assay with OVCAR-3 ovarian and 8.58% (active) with MCF7 breast.

In the case of `C/C(=C\C(=O)O[C@H]1[C@@H]2[C@H](C)CC[C@H]2[C@]2(C)O[C@@]1(C1CCCCC1)C[C@H]2OC(=O)CO)c1ccccc1`, the growth is 20.3% in the assay on NCI-H522 lung; 40.8% with A549/ATCC NSCLC; 9.35% (active) with HT29 colon; 68.3% in the assay on SNB-75 CNS; 17.9% in the assay with PC-3 prostate; 71.7% in the assay with SK-MEL-5 melanoma. In addition, the growth with SK-MEL-28 melanoma is 64.6%; with EKVX NSCLC, 48%; with CAKI-1 renal it was -25% (active); in the assay with CCRF-CEM leukemia, 7.86% (active); in the assay on OVCAR-5 ovarian, 82.9%; with IGROV1 ovarian, 71.1%. In addition, the growth in the assay on OVCAR-3 ovarian was 44.4%; with HS 578T breast it was -28.1% (active); in the assay with MCF7 breast, 3.04% (active).

Consider `Nc1cccc(CC(=O)Nc2ccc(S(=O)(=O)F)cc2)c1`, for which the growth is 84.8% with NCI-H522 lung; 96.5% with A549/ATCC NSCLC; 71.8% with SNB-75 CNS; 82.2% with PC-3 prostate; 104% in the assay on SK-MEL-5 melanoma; 87.5% with SK-MEL-28 melanoma. Also, the growth is 104% in the assay with EKVX NSCLC; 2.63% (active) with CCRF-CEM leukemia; 96.7% in the assay with SR leukemia; 98.5% in the assay on OVCAR-5 ovarian; 86.7% in the assay with MCF7 breast.
